Most compounds without a hit are left out; they make up all but 1.4% or so of the library.
NPR1 activator: GC-A (human) enzyme activation | P16066 | HEK293 GC-A cells, cGMP TR-FRET, EC30 ANP; 0% at EC30 ANP, 100% saturating ANP | hit rate 0.14% among 370,000 | activation, % at 10 µM; in the data active = activation above about 40%
APOBEC3A inh: human APOBEC3A DNA deaminase inhibition. inhibition, % at 20 µM. hit rate 0.41% among 330,000. P31941. recombinant A3A, FAM/TAMRA ssDNA deamination fluorescence;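 active = at least 40% inhibition at 20 µM here, with at most 30% in a related deaminase screen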;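 also: plate controls were A3A with DMSO for no effect and wells lacking A3A enzyme for full effect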
APOBEC3G inh: APOBEC3G (human) deaminase inhibition; Q9HC16; recombinant A3G, ssDNA deamination FAM/TAMRA fluorescence; inhibition, % at 20 µM; hit rate 0.28% among 330,000;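 active = inhibition of at least 40% at 20 µM, with no more than 30% in the related APOBEC3A deaminase screen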;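 also: plate controls were DMSO wells with A3G for no effect and wells lacking A3G enzyme for full effect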
FAS-TE inh: blocks the thioesterase domain of human fatty acid synthase. P49327. recombinant FAS-TE, OMFH fluorogenic substrate, fluorescence endpoint. inhibition, % at 15 µM. hit rate 0.67% among 360,000;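 active = compounds whose normalised, plate-corrected inhibition of enzyme fluorescence in the single-dose primary screen is 50% or more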;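 also: 0% = DMSO with enzyme and 100% = substrate without enzyme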
GC-B act: GC-B (human) receptor activation; P20594; HEK293-GC-B cells, CNP EC30, cGMP TR-FRET; 0% at EC30 CNP, 100% saturating CNP; activation, % at 10 µM; hit rate 0.11% among 370,000; AID 1920062;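 active = activation at 10 µM reaching about 35% in either raw or pattern-adjusted values, limit read from the data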
Target sequence (P20594 whole entry, looked up): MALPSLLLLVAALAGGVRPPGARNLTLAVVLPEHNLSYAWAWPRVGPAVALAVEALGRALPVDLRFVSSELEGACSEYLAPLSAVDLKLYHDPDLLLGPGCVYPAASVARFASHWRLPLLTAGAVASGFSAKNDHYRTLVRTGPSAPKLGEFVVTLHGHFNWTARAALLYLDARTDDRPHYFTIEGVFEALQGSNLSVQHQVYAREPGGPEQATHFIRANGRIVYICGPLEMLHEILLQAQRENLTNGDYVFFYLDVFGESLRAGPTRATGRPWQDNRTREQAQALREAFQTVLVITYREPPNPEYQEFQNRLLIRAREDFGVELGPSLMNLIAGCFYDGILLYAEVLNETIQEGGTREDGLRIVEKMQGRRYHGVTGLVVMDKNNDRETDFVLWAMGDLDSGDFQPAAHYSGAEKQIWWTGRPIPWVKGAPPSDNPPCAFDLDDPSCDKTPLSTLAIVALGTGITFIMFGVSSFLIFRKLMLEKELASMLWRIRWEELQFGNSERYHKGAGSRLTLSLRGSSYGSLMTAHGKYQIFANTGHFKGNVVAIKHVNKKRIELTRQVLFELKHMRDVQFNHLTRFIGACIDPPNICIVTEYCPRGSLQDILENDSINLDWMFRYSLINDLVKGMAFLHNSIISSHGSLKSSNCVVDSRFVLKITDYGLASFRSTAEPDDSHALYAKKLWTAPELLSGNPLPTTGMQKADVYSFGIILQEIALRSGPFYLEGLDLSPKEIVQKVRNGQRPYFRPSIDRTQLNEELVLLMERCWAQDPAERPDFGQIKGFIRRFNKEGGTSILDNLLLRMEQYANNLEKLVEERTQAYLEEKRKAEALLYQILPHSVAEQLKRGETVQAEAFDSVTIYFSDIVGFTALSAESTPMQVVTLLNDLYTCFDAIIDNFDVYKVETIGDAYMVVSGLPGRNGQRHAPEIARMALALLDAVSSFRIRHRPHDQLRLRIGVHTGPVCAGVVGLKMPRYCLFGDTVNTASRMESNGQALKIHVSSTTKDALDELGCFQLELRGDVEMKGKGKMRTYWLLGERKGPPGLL
FAS-TE conf: confirmation of human fatty acid synthase thioesterase inhibitors. recombinant FAS-TE, OMFH fluorogenic substrate, fluorescence. hit rate 45% among 2,300. inhibition, % at 15 µM. shares compounds with FAS-TE inh;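 active = compounds inhibiting the enzyme by at least 50% at 15 µM in any one of the replicates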;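 also: 0% = enzyme with DMSO only and 100% = wells lacking enzyme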
* = called active by the depositor; . = no result shown.

SMILES | NPR1 activator | APOBEC3A inh | APOBEC3G inh | FAS-TE inh | GC-B act | FAS-TE conf
CCOc1ccc(CCNC(=O)c2cc3sccc3n2Cc2cccc(C)c2)cc1OCC | -6 | . | . | . | -8 | .
COc1ccc(N2C(=O)C3ON(C4SC(=S)N(C)C4(C)C)C(c4ccc(Cl)cc4)C3C2=O)cc1 (stereo not drawn) | -1 | -2 | -3 | 71* | 1 | 31
O=C(COC(=O)c1cc([N+](=O)[O-])ccc1N1CCOCC1)Nc1cccc(F)c1 | 5 | -2 | -3 | 90* | 8 | 93*
COc1ccc(Oc2c(-c3cccs3)cnn(-c3ccc(C)cc3)c2=O)cc1 | 3 | . | . | . | 3 | .
CC(C)(C)C(=O)c1c(N)[nH]c(C(=O)c2ccccc2)c1-c1ccc([N+](=O)[O-])cc1 | -9 | . | . | . | -4 | .
CC(=O)C1(C(=O)NC2CCCC2)CC(c2ccccc2C(F)(F)F)=NO1 (stereo not drawn) | -2 | . | . | . | -1 | .
O=C1c2ccc(Cl)cc2S(=O)(=O)c2cccc(C(=O)N3CCN(c4ncc(Br)cn4)CC3)c21 | 0 | 2 | -4 | 68* | -2 | 9
CCC(NC(=O)c1ccc([N+](=O)[O-])cc1[N+](=O)[O-])c1ccccc1 (stereo not drawn) | 2 | 1 | -2 | 41 | -4 | .
CC(=O)c1cc(-c2ccccc2)n(CC(=O)NCc2ccc(F)cc2)c1C | -4 | . | . | . | -12 | .
COCc1cn(-c2ccc3c(c2)[C@@]2(CC(=O)N(C)C2c2ccccc2)C(=O)N3CC(C)C)nn1 (stereo partly drawn) | -1 | . | . | . | 3 | .
COc1ccc(NC(=O)CC2C(=O)N(C)C(=S)N2Cc2cccs2)cc1 (stereo not drawn) | 0 | 3 | 2 | 51* | 4 | 58*
COc1ccc(NC(=S)N/N=C2\CC(C)(C)Oc3ccc(O)cc32)cc1 | -2 | -1 | -2 | 15 | -9 | .
CN(C)CCCNC(=O)CC1C[C@H](C(=O)N2CCOCC2)[C@@]2(CCC3CCCC3)c3[nH]c4ccccc4c3CCN2C1=O (stereo partly drawn) | -4 | 0 | -3 | 78* | -1 | 86*
O=C(Nc1nc(-c2ccc(S(=O)(=O)N3CCCC3)cc2)cs1)c1ccco1 | 7 | -1 | 2 | 70* | 9 | 65*
CCCCOc1ccc(C(=O)N/C(=C/C=C/c2ccccc2)C(=O)NCCCO)cc1 | 0 | -4 | -9 | 27 | 2 | .
COc1ccc(S(=O)(=O)n2nc(OC(=O)c3ccccc3)cc2N)cc1 | 21 | -5 | -6 | 3 | 2 | .
C=CCn1c(COc2ccc(C)cc2)nnc1SCc1ccc([N+](=O)[O-])cc1 | -7 | . | . | . | -7 | .
CCCCCCCCCCCCCCCCCCNc1ccn(C2OC(COP(=O)(O)OCC3OC(n4cc(F)c(=O)[nH]c4=O)CC3O)C(O)C2O)c(=O)n1 (stereo not drawn) | 15 | . | . | 55* | -6 | 27
O=C1C=C(c2ccc(Cl)c(C(F)(F)F)c2)C[C@@H](c2ccc3c(c2)OCO3)C1 | 1 | -1 | -9 | 75* | 11 | 58*
O=[N+]([O-])c1ccc(Cn2cc(-c3cccc(C(F)(F)F)c3)nn2)cc1 | -1 | -3 | -14 | 55* | 2 | 4
O=[N+]([O-])c1cc(-c2csc(NCCc3nc4cc(C(F)(F)F)ccc4n3CCCO)n2)ccc1Cl | -3 | -1 | -2 | 81* | -2 | 70*
OC(c1ccccc1)(c1ccccc1)C1CCN(CCCOc2ccc(OC(F)(F)F)cc2)CC1 | -8 | . | . | . | 1 | .
Cc1ccc(S(=O)(=O)NCCC(=O)N2CCN(c3cccc(Cl)c3)CC2)cc1C | -12 | 3 | 10 | 5 | -2 | .
O=C1CC(N2CCN(c3ccc(S(=O)(=O)N4CCOCC4)cc3)CC2)C(=O)N1Cc1ccccc1 (stereo not drawn) | -1 | 0 | -7 | 56* | 0 | 65*
CCc1noc(C)c1C(=O)OC(C)C(=O)Nc1cc([N+](=O)[O-])ccc1OC (stereo not drawn) | -6 | -2 | -9 | 75* | -6 | 33
SMILES | NPR1 activator | APOBEC3A inh | APOBEC3G inh | FAS-TE inh | GC-B act | FAS-TE conf
COc1ccc(C(=O)COC(=O)c2cc(S(=O)(=O)N3CCCCC3)ccc2N2CCOCC2)c(OC)c1 | 2 | -5 | -7 | 73* | 5 | 3
Cc1ccc(N2C(=O)C3CC(c4ccccc4)=C4C5C=CC(C6C(=O)N(c7ccc(C)cc7)C(=O)C56)C4C3C2=O)cc1 (stereo not drawn) | -5 | -2 | -10 | 85* | -2 | 9
CN(C(=O)CNC(=O)c1ccccc1OCC(=O)Nc1ccc(I)cc1)c1ccccc1 | 0 | . | . | . | 4 | .
CCCCCCCC(=O)N[C@H]1CC[C@@]23CCCN2C(=O)CCC[C@H]3[C@H]1C | 0 | . | . | . | -5 | .
Cc1cc(C(C)(C)C)cc(C)c1COC(=O)CN1C(=O)NC2(CCCC2)C1=O | 0 | -7 | -9 | 52* | 5 | 56*
CCOc1ccc(N(CC(=O)Nc2c(C)n(C)n(-c3ccccc3)c2=O)S(=O)(=O)c2ccc3c(c2)N(C(=O)C2CCC2)CC3)cc1 | -4 | . | . | . | 0 | .
CCOc1ccc(C(C)NC(=S)NC2CCCCC2)cc1OCC (stereo not drawn) | -5 | 0 | -5 | 2 | 4 | .
C[C@@]12C(=O)Nc3cc(F)c(F)cc3C(=O)N1[C@H]1c3cc(Cl)ccc3OC[C@@H]1[C@@H]2c1ccccc1 | . | -3 | -5 | 74* | . | 36
Cc1cc([N+](=O)[O-])ccc1NC(=O)CN1C2CCC1CC(NC(=O)NC13CC4CC(CC(C4)C1)C3)C2 (stereo not drawn) | 2 | 0 | -8 | 51* | -5 | 11
Cc1cc(Br)ccc1NC(=O)CN(C)C(=O)c1cc([N+](=O)[O-])ccc1N1CCOCC1 | -2 | 22 | -4 | 64* | 1 | 77*
COc1ccc(NS(=O)(=O)c2cc(NC(=O)COc3ccc(OC)cc3)ccc2N2CCOCC2)cc1 | -4 | 2 | 2 | 53* | 3 | 24
COc1ccc(S[C@]2(C(=O)N3CCOCC3)CC(=O)N(C(=O)C3CC3)[C@@H]2c2ccc(OC)cc2)cc1 | -5 | . | . | . | 2 | .
O=[N+]([O-])c1cc(S(=O)(=O)Nc2cccc(C(F)(F)F)c2)ccc1-n1nnc2ccccc21 | 0 | -19 | -7 | 66* | 5 | 80*

Bioassay records (PubChem BioAssay)
